Data on 6 sequences can be found in article PMC7862700, “An all-to-all approach to the identification of sequence-specific readers for epigenetic DNA modifications on cytosine”.

Assay in all cases: DAPPL (digital affinity profiling via proximity ligation, sequencing); 10 mM Tris-HCl pH 7.5, 50 mM NaCl, 1 mM DTT, 4% glycerol, room temperature, 30 min; GST-TFs on glutathione beads, 16-mer random dsDNA library, 0.1% formaldehyde crosslink after washing; high values mean tight binding
Settings in all cases: protein: recombinant; tags: N-terminal GST; dsDNA, one strand shown

Assay [1] concerns the target T1, FLI1 (Homo sapiens, UniProt Q01543 1-452).
T1 sequence: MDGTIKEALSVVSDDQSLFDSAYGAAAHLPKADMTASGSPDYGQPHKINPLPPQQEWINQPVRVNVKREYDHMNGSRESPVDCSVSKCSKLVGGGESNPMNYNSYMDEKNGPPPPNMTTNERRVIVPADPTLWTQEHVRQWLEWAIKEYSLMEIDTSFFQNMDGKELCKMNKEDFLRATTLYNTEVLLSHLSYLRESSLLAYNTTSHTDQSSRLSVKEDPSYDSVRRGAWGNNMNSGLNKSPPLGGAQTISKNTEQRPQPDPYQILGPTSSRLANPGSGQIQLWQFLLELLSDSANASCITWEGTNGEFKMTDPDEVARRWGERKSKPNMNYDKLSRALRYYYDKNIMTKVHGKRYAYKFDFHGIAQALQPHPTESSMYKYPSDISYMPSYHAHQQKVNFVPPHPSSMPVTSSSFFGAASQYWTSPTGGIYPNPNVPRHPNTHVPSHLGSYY
The gist of the method: (§1)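 Pools were built from human transcription factors expressed in yeast as GST fusions, captured on glutathione beads and DNA-barcoded, along with a tag-only sample. Incubation with 200 nmole of a 16-mer random double-stranded DNA library lasted 30 min at room temperature in Tris/NaCl/DTT/glycerol buffer, and was followed by washing, 0.1% formaldehyde crosslinking, proximity ligation, PCR amplification and Illumina NextSeq500 sequencing. Binding signal is the quotient of each hexamer's read frequency for a factor and its frequency for the tag-only sample.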

The target of assay [2] is T2, ELK1 (Homo sapiens, UniProt P19419 1-428).
T2 sequence: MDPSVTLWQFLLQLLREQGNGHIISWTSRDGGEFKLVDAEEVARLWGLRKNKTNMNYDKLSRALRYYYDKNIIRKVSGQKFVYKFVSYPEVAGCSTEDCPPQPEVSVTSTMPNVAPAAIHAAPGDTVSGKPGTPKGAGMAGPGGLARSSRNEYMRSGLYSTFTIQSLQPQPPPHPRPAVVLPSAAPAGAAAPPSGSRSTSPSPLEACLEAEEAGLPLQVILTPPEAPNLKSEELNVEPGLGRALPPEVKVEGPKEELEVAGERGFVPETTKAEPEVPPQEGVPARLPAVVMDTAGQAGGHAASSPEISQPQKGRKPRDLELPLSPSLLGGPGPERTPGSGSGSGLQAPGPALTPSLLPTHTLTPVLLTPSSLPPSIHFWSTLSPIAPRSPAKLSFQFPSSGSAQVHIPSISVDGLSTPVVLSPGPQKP
Summed up: as §1

The target of assay [3] is T3, GABPA (Homo sapiens, UniProt Q06546 1-454).
T3 sequence: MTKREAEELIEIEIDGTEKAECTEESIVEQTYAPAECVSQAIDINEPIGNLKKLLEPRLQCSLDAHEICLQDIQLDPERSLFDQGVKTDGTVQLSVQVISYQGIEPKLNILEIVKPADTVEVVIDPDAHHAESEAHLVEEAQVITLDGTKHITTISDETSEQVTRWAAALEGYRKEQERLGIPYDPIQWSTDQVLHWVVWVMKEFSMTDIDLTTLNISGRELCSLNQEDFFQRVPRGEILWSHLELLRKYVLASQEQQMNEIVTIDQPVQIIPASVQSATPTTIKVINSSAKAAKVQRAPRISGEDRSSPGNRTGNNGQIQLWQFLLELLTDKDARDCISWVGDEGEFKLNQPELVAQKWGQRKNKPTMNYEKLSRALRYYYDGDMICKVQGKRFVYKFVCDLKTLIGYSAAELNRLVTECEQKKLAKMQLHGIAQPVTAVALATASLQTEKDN
The gist of the method:
as §1

In assay [4] the target is T4, ERG (Homo sapiens, UniProt P11308 1-479).
T4 sequence: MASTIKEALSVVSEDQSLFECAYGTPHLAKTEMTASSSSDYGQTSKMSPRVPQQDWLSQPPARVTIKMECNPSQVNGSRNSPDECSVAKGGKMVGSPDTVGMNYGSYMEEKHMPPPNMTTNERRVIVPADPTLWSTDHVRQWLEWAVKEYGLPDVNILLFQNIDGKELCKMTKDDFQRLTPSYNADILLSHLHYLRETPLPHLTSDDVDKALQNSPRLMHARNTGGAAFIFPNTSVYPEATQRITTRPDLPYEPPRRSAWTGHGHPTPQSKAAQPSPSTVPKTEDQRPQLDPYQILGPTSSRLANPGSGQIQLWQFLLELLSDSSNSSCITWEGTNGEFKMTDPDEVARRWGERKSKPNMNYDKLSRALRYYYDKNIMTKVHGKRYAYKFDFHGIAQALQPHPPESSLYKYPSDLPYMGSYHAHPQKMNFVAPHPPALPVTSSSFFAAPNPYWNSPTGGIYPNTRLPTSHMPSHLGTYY
Summed up: as §1

Assay [5] concerns the target ELF1 (Homo sapiens, UniProt P32519 1-619). Summed up:
as §1

For assay [6], the target named is T5, EHF (Homo sapiens, UniProt Q9NZC4 1-300).
T5 sequence: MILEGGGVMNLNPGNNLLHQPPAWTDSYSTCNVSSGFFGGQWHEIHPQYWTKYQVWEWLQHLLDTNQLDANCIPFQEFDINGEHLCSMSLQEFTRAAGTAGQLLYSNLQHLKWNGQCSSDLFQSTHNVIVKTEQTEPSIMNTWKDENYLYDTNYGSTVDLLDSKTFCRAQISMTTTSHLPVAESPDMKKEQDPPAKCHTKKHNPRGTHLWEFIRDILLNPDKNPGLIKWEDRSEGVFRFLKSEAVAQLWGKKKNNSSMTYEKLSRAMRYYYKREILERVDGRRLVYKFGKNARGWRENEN
Summed up: as §1

Assay [7] concerns the target SPI1 (Homo sapiens, UniProt P17947 1-270). Summed up: as §1
The target of assay [8] is SPIB (Homo sapiens, UniProt Q01892 1-262). The gist of the method: as §1
Chain of SPIB (Q01892 whole entry): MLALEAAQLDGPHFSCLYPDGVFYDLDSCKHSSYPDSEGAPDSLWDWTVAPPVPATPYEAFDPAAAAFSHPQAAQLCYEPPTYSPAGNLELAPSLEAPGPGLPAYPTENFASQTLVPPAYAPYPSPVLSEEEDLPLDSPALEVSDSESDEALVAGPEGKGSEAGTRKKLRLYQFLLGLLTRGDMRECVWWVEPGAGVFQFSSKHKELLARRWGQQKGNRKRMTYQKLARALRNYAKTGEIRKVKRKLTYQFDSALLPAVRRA
For assay [9], the target named is T6, ELK3 (Homo sapiens, UniProt P41970 1-407).
T6 sequence: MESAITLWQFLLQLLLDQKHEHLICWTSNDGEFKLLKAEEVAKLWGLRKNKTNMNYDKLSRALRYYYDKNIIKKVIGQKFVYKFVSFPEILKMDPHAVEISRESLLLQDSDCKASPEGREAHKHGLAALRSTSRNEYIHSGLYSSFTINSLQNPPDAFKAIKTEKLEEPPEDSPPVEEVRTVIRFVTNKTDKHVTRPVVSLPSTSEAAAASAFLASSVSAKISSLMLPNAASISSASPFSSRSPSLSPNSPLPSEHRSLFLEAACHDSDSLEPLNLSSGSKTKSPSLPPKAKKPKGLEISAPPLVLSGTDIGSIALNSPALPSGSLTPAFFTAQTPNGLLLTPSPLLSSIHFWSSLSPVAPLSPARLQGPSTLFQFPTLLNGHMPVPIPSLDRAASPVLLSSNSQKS
Summed up:
as §1

Chain of ELF1 (P32519 whole entry): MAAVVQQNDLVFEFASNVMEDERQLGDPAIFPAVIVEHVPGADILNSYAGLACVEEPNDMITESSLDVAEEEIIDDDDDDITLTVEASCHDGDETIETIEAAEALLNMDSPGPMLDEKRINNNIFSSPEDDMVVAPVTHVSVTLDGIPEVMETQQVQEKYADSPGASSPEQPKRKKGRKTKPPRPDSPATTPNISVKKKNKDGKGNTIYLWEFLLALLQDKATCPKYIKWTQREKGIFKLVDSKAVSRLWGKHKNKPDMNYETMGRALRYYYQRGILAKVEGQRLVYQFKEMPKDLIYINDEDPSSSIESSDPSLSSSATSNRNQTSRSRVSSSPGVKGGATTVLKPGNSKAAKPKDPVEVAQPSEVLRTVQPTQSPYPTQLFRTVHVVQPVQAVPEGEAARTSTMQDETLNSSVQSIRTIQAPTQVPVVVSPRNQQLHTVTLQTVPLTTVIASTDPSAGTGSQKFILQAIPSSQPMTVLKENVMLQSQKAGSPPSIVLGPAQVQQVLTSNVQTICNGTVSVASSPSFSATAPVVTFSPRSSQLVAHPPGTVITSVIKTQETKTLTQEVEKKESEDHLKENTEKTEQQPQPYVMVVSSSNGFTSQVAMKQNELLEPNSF

With CCTTAA, the binding signal in [1] was 1.38 fold enrichment (6-mer frequency, TF over GST control); in assay [2] it was 1.24 fold enrichment (6-mer frequency, TF over GST control); in assay [3] it was 1.27 fold enrichment (6-mer frequency, TF over GST control); in assay [4], 1.31 fold enrichment (6-mer frequency, TF over GST control); in [5] it was 1.35 fold enrichment (6-mer frequency, TF over GST control); in assay [6], 1.34 fold enrichment (6-mer frequency, TF over GST control). Besides, the binding signal is 1.4 fold enrichment (6-mer frequency, TF over GST control) in [7]; 1.45 fold enrichment (6-mer frequency, TF over GST control) in [8]; 1.2 fold enrichment (6-mer frequency, TF over GST control) in assay [9].
Turning to TAATTA, the binding signal was 1.24 fold enrichment (6-mer frequency, TF over GST control) in [1]; 1.2 fold enrichment (6-mer frequency, TF over GST control) in assay [2]; 1.23 fold enrichment (6-mer frequency, TF over GST control) in [3]; 1.3 fold enrichment (6-mer frequency, TF over GST control) in assay [4]; 1.3 fold enrichment (6-mer frequency, TF over GST control) in assay [5]; 1.22 fold enrichment (6-mer frequency, TF over GST control) in assay [6]. Further, the binding signal in [7] was 1.25 fold enrichment (6-mer frequency, TF over GST control); in assay [8] it was 1.27 fold enrichment (6-mer frequency, TF over GST control); in assay [9], 1.24 fold enrichment (6-mer frequency, TF over GST control).
With CTCTTA, the binding signal is 1.35 fold enrichment (6-mer frequency, TF over GST control) in [1]; 1.4 fold enrichment (6-mer frequency, TF over GST control) in assay [2]; 1.45 fold enrichment (6-mer frequency, TF over GST control) in [3]; 1.27 fold enrichment (6-mer frequency, TF over GST control) in assay [4]; 1.51 fold enrichment (6-mer frequency, TF over GST control) in assay [5]; 1.23 fold enrichment (6-mer frequency, TF over GST control) in assay [6]. The binding signal in assay [7] was 1.4 fold enrichment (6-mer frequency, TF over GST control); in assay [8], 1.32 fold enrichment (6-mer frequency, TF over GST control); in assay [9], 1.36 fold enrichment (6-mer frequency, TF over GST control).
As to ATTGCA, the binding signal in assay [1] was 1.17 fold enrichment (6-mer frequency, TF over GST control); in assay [2] it was 1.31 fold enrichment (6-mer frequency, TF over GST control); in assay [3] it was 1.19 fold enrichment (6-mer frequency, TF over GST control); in [4], 1.21 fold enrichment (6-mer frequency, TF over GST control); in [5], 1.17 fold enrichment (6-mer frequency, TF over GST control); in assay [6], 1.14 fold enrichment (6-mer frequency, TF over GST control). Also, the binding signal in assay [7] was 1.19 fold enrichment (6-mer frequency, TF over GST control); in [8], 1.17 fold enrichment (6-mer frequency, TF over GST control); in assay [9], 1.24 fold enrichment (6-mer frequency, TF over GST control).
Regarding GATCTC, the binding signal in [1] is 1.43 fold enrichment (6-mer frequency, TF over GST control); in [2], 1.19 fold enrichment (6-mer frequency, TF over GST control); in assay [3], 1.16 fold enrichment (6-mer frequency, TF over GST control); in [4] it was 1.2 fold enrichment (6-mer frequency, TF over GST control); in [5] it was 1.27 fold enrichment (6-mer frequency, TF over GST control); in assay [6] it was 1.42 fold enrichment (6-mer frequency, TF over GST control). Also, the binding signal in assay [7] was 1.28 fold enrichment (6-mer frequency, TF over GST control); in [8], 1.25 fold enrichment (6-mer frequency, TF over GST control); in [9], 1.23 fold enrichment (6-mer frequency, TF over GST control).
In the case of CTGAAA, the binding signal in assay [1] was 1.16 fold enrichment (6-mer frequency, TF over GST control); in assay [2], 1.14 fold enrichment (6-mer frequency, TF over GST control); in assay [3], 1.1 fold enrichment (6-mer frequency, TF over GST control); in assay [4], 1.04 fold enrichment (6-mer frequency, TF over GST control); in assay [5], 1.19 fold enrichment (6-mer frequency, TF over GST control); in [6], 1.09 fold enrichment (6-mer frequency, TF over GST control). The binding signal is 1.19 fold enrichment (6-mer frequency, TF over GST control) in assay [7]; 1.24 fold enrichment (6-mer frequency, TF over GST control) in assay [8]; 1.03 fold enrichment (6-mer frequency, TF over GST control) in assay [9].
